D3 antag: D3 dopamine receptor (human) antagonism; P35462; D3R cells, DiscoveRx beta-arrestin luminescence, antagonist mode; active compounds read low; max response, negative = inhibition, %; hit rate 2.5% among 360,000; in the data active means max response below about -50%; inconclusive means no clear call, values can overlap the other calls; further: on the % scale 0 is the no-effect control and ±100 the full control effect
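Cells expressing the human receptor were seeded at 1500 cells/well, incubated overnight at 37 degrees C in 5% CO2, then exposed to library compounds with dopamine controls for 90 minutes at 37 degrees C before luminescent detection.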
BCR signal inh: blocks chronic active B-cell receptor signaling; ABC-DLBCL IkBa-CBG/CBR reporter, luminescence ratio, 4 h; Potency, µM (doses to about 46.1 µM), inactives show top-dose activity change, negative = inhibition, hits mostly inhibitors; hit rate 0.05% among 340,000; active means well fitted inhibition curve with a large enough effect in the signal ratio, with a control signal flat, not every such curve was filed as active; inconclusive means small, poorly fitted or top-dose-only effect, or effect the other way, or a change in a side signal; the % refers to the signal ratio;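 further: potency means the concentration at half of the fitted maximal effect; plate controls were basal doxycycline-induced cells for no effect and cells given 10 µM MG132 for full effect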
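Doxycycline induced both beetle luciferases in TMD8 lymphoma cells; IKK-driven degradation limits the IkappaBalpha-fused green signal, while red luminescence normalises for cell number and nonspecific effects. Compounds tested up to 46 uM, 4 hrs.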
D1 ag: activates the human D1 dopamine receptor | P21728 | AID 504660 | hit rate 1% among 360,000 | HEK293 T-REx D1 cells, calcium flux, agonist mode | activation, % at 2 µM; in the data active means activation above about 30%; further: 0% is about no effect
Target sequence (P21728 whole entry, looked up): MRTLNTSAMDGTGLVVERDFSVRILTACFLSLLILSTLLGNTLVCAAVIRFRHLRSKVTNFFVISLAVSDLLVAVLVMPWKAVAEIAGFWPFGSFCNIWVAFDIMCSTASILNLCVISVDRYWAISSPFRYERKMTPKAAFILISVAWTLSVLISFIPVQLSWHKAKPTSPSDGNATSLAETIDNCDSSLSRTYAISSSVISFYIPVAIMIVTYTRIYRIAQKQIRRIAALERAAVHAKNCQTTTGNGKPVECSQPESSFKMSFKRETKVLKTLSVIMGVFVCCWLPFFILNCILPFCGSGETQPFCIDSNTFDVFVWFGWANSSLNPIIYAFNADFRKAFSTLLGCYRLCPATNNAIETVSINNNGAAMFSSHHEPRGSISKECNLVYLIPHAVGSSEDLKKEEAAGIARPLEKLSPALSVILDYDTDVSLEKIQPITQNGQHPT
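Tetracycline-induced HEK293 TREx D1 cells, force-coupled to calcium signalling, were dye-loaded with a no-wash calcium kit. Compound was pin-added after a 10 s baseline. Fluorescence was read kinetically at 1 cycle/s for 180 s, with calcium rises flagged as agonism.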
D1 antagonist: blocks dopamine activation of the human D1 receptor; hit rate 3.2% among 360,000; activity change, negative = inhibition, % at 10 µM; AID 504652; P21728; HEK293 TREx D1 cells, calcium flux, dopamine EC80; active compounds read low; in the data active means activity change below about -30%; further: on the % scale 0 is the no-effect control and ±100 the full control effect
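Tetracycline-induced HEK293 Trex D1 cells, force-coupled to calcium, dye-loaded; compounds added and read 180 s, then EC80 dopamine added and calcium flux tracked kinetically another 180 s.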
D3 ag: activates the human D3 dopamine receptor; P35462; D3R DiscoveRx beta-arrestin cells, luminescence, 90 min; max activation, %; hit rate 0.58% among 410,000; in the data active means max activation above about 30%; further: 0% is about no effect
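Agonist-mode cell screen: cells plated at 1500/well and incubated overnight at 37 °C, then exposed to library compounds for 90 min at 37 °C. Detection reagent was added for 30–60 min at room temperature, and luminescence was read.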
D1 PAM: enhances dopamine response at the human D1 receptor. HEK293 TREx D1 cells, calcium flux, dopamine EC20 potentiation. potentiation, % at 10 µM. hit rate 0.036% among 360,000. AID 504651; in the data active means potentiation above about 30%; further: 0% is about no effect
Numbers without * were called inactive; ? = inconclusive; . = not tested or not shown; ! = not confirmed by another sample. An excerpt weighted towards active compounds, which were near 6% of everything screened.

SMILES	D3 antag	BCR signal inh	D1 ag	D1 antagonist	D3 ag	D1 PAM
c1ccc(-c2cc(-c3nnco3)c3ccccc3n2)nc1	-10.3	-1.0%	-1.1	-1.6	-4.6	9.8
O=C(CSc1n[nH]c(=O)n1C1CC1)Nc1cc(Cl)ccc1Oc1ccccc1	-17.8	?	4.9	1.0	31.8*	-5.5
COc1ccc(C)cc1Nc1n[n+](-c2ccccc2)c(-c2c(OC)ccc3ccccc23)s1	-15.4	-18.1%	46.4*	-91.2*	-50.4	-12.7
COc1cc(NC(=O)Cn2nc(C(F)(F)F)c3c2CCCC3)c(OC)cc1Cl	.	.	-1.0	4.1	1.1	-0.2
CCc1nc2c(OCc3ccccc3)cccn2c1N(C)C(C)=O	10.5	.	.	.	-6.2	.
CCOC(=O)c1cccc(NC(=O)C2CCCN(S(=O)(=O)c3ccc4c(c3)oc(=O)n4C)C2)c1 (stereo not given)	.	.	0.2	-17.7	-3.6	0.1
COc1cc(OC)c2c(-c3ccccc3)cc(=O)oc2c1C(CCN1CCCC(C)C1)c1ccc(N(C)C)cc1 (stereo not given)	?	?	21.9	1.2	-41.6	-7.6
CCOC(=O)c1c(C)sc(-c2c(-c3cc(C)ccc3C)[nH]c3c2c(=O)n(C)c(=O)n3C)c1O	.	.	276.6*	14.3	3.3	8.1
CCN(CC)c1ccc(/C=C(\C#N)C(=O)NCc2ccccc2)cc1	13.5	-6.7%	57.7*	0.4	-9.6	-7.5
O=C(CCc1ccccc1)N1CCc2c([nH]c3ccccc23)C1c1ccc(F)cc1 (stereo not given)	.	.	1.0	-7.3	-5.7	-3.6
Cc1ccc(C(C)C)c(OCCNCc2ccccc2)c1	-7.8	-2.5%	53.1*	14.1	2.8	5.7
CCCCCn1c(CN2CCN(c3cc(Cl)ccc3C)CC2)nc2c1c(=O)[nH]c(=O)n2C	17.7	2.8%	5.8	41.3	86.8*	-1.3
Cc1nc2ccccn2c1C(=O)N/N=C/c1cc(C)n(-c2ccc(Br)cc2)c1C	-24.0	-5.8%	2.2	-47.4*	-5.3	-23.1
Cc1ccc(Cl)cc1N1CCN(C(=O)Cn2ncc3c4ccccc4n(C)c3c2=O)CC1	.	.	0.1	-32.8*	6.2	-2.6
CCc1ccc(C(C)NC(=O)c2ccc3c(c2)OCO3)cc1 (stereo not given)	-5.2	2.7%	6.4	-41.7*	0.8	0.1
CCCc1cc(=O)[nH]c(SCc2nc(-c3ccc(OCC)cc3)no2)n1	.	.	0.2	5.0	-12.3	-2.6
COc1ccc(NC(=O)Cn2c(=O)n(CCCCCC(=O)NCc3ccc4c(c3)OCO4)c(=O)c3sccc32)cc1Cl	.	.	2.5	-6.6	-6.8	0.6
CC(=O)N1c2ccc(S(=O)(=O)NCCC(=O)NC3CCCCCC3)cc2CC1C (stereo not given)	4.2	1.7%	1.7	5.6	5.1	7.4
Cc1cc(C)c(Cn2c3ccccc3c3cnn(CC(=O)N4CCCCC4)c(=O)c32)c(C)c1	.	.	-3.1	15.5	-5.5	2.0
O=C(Nc1cccc2cccnc12)c1csc(COCCO)n1	-4.2	.	.	.	2.8	.
Nc1ccccc1C(=O)NC(=O)Nc1ccc(Oc2ncc(Br)cn2)c(Cl)c1	-17.6	.	.	.	-9.4	.
CCN(CC)S(=O)(=O)c1ccc2c(c1)N(CC(=O)Nc1c(C)cc(C)cc1C)C(=O)C1CCCN21 (stereo not given)	.	.	2.2	11.3	0.3	0.3
CCc1ccc2nc(SCC(=O)N(CC)CC)c(C#N)cc2c1	12.1	0.5%	1.0	-45.6*	-1.7	-8.2
CCN(Cc1ccccc1)C(=O)Cn1c(=O)cc(C)c2c(C)nn(-c3cccc(F)c3)c21	.	.	3.6	7.3	6.3	-1.4
CCNc1ccc(C(=O)OCC(=O)NCc2ccccc2Cl)cc1[N+](=O)[O-]	3.4	-2.2%	1.6	-87.6*	5.0	-0.8
SMILES	D3 antag	BCR signal inh	D1 ag	D1 antagonist	D3 ag	D1 PAM
COc1cccc(OCCOc2ccccc2[N+](=O)[O-])c1	-22.9	.	.	.	-7.1	.
COc1ccc(C(CNC(=O)c2ccc(C)cc2)N2CCOCC2)cc1 (stereo not given)	.	.	0.7	-0.2	-39.0	0.3
CC1(C)CC(=O)c2cc(OCC(=O)NCCN3CCCc4ccccc43)ccc2O1	-67.5*	-1.3%	1.8	-6.3	-30.6	-1.4
O=C(NC1CCCCC1)c1ccc(CSc2nc3cccnc3n2Cc2ccccc2)cc1	.	.	2.0	-4.8	2.3	-1.2
COC(=O)CN1C(=O)CSc2ccc(S(=O)(=O)Nc3c(C)cc(C)cc3C)cc21	.	.	2.1	2.4	14.9	-1.6
Cc1ccc(/C=N/NC(=O)c2ccc(-n3cnnn3)cc2)cc1	0.0	?	22.5	1.3	2.7	0.9
CCCn1c2ccccc2c2cnn(CC(=O)Nc3cc(C)c(Cl)cc3OC)c(=O)c21	.	.	-1.6	0.9	5.7	2.1
CCOC(=O)c1cccc(NS(=O)(=O)c2cc3c(cc2C)NC(=O)CO3)c1	.	.	1.4	-46.4*	1.2	-4.0
CNS(=O)(=O)c1cn(CC(=O)N2CCN(c3ccc(C(C)=O)cc3)CC2)cc1S(=O)(=O)NC	.	.	0.8	2.0	-15.3	-0.8
COc1ccc(Cc2c(C3CCCCC3)nc3ccc(Cl)cn23)c(C)c1	9.5	.	.	.	8.9	.
Cc1occc1-c1nnc(SCC(=O)c2ccc(Cl)cc2)n1C	-55.6*	4.5%	0.3	1.7	-12.2	-3.1
COc1ccc(NC(=S)NNC(=O)c2ccccc2OC(F)F)cc1	-5.8	-6.7%	2.7	-5.2	-1.3	2.2
O=C(COc1ccccc1)NC1CCS(=O)(=O)C1 (stereo not given)	-5.1	-0.7%	1.3	12.3	0.8	-1.6
CCc1nn(CC(=O)NCCCN2CCN(CC)CC2)c(=O)c2cc3occc3n12	-19.0	-2.4%	2.4	-34.9*!	0.5	-2.7
COc1ccc([C@H]2CC(=O)C=C(c3ccc(F)cc3OCc3ccccc3)C2)cc1	4.7	-0.8%	9.4	.	28.6	-1.0
CCCCCC(=O)N1C[C@H](n2cc(C3CC3)nn2)[C@@H](O)C[C@@H]1c1ccc(Cl)cc1	4.1	.	.	.	5.3	.
